Molecules are shown by their SMILES. For some of these results: Measured potencies and affinities stand elsewhere.

Assay [1] has as its target T1, Methionyl-tRNA synthetase, putative (Leishmania donovani (strain BPK282A1)) (UniProt E9BF75).
T1 sequence (whole entry): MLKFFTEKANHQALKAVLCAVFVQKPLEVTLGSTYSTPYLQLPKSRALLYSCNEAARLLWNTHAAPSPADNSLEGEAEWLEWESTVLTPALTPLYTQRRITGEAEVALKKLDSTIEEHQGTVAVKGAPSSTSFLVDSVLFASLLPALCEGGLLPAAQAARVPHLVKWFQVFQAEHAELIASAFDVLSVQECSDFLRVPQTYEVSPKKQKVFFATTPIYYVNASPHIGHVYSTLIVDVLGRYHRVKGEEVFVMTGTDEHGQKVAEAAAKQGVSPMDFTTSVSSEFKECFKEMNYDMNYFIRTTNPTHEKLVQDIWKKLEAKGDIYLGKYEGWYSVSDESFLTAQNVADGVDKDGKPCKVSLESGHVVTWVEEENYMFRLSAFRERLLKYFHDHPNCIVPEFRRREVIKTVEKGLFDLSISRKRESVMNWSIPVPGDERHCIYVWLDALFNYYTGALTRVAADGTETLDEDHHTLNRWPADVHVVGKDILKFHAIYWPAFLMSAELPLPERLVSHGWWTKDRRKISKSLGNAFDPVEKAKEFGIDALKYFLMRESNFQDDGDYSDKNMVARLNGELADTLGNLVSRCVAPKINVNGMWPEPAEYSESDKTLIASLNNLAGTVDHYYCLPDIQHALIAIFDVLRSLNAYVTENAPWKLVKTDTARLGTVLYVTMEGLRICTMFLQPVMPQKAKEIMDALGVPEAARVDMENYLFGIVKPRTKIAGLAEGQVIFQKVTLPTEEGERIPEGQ
In words: Leishmania donovani Methionine tRNA synthetase (LdMetRS):v7. Dose response assay. The assay is classed as functional. On the set-up: conc 80 nM, time 150 minutes.

Assay [2] addresses Protein translocase subunit SecA (Escherichia coli (strain K12)) (UniProt P10408). Briefly: Assay to Identify E. coli SecA ATPase Inhibitors. The class given is functional. On the set-up: scale not given: direction of the effect not stated beside the values. To be noted: 30 µM.
For assay [3], the target named is T2, Ubiquitin-activating enzyme e1, putative (Leishmania donovani (strain BPK282A1)) (UniProt E9BSI1).
T2 sequence (whole entry): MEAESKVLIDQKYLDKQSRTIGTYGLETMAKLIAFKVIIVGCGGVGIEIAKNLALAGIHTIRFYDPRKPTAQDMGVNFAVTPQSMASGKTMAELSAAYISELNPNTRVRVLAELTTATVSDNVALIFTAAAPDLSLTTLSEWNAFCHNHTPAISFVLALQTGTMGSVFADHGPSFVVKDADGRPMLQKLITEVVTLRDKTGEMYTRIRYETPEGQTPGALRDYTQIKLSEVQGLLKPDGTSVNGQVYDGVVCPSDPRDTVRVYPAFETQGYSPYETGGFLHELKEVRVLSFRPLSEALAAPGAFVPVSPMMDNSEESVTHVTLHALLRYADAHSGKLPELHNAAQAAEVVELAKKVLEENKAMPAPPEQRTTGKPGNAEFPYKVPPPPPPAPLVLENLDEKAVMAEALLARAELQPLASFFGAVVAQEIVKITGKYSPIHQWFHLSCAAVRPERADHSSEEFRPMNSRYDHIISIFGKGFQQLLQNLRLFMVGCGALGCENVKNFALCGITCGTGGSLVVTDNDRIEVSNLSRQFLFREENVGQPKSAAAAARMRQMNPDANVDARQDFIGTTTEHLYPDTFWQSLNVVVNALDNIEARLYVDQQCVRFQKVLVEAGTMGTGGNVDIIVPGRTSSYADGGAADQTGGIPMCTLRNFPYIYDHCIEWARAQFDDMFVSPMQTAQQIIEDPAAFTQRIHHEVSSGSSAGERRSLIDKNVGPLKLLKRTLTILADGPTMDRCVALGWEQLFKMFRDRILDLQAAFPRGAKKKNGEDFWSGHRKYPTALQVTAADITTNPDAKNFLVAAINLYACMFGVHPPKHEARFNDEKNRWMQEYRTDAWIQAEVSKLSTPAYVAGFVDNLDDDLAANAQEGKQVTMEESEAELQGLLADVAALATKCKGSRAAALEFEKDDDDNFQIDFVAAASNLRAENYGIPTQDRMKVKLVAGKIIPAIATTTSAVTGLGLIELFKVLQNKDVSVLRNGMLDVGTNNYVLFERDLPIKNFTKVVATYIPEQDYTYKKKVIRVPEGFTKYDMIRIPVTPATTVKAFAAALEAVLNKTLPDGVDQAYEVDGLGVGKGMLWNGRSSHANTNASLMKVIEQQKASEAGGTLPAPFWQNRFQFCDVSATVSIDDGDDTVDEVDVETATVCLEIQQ
Briefly: Leishmania donovani Ubiquitin Activating Enzyme (LdE1). The class given is functional. On the set-up: scale not given: direction of the effect not stated beside the values. To be noted: 30 µM.

Assay [4] deals with AMP-activated protein kinase, AMPK (Homo sapiens) (UniProt P54646+O43741+P54619+Q9UGJ0+Q9Y478+Q13131+Q9UGI9). In words: AMP-dependent Kinase enzyme assay. An in vitro enzyme assay that detects ADP turnover that is directly proportional to AMPK activity. This uses naive AMPK that is activated during the assay with MK-8722. The assay is classed as functional. On the set-up: scale not given: direction of the effect not stated beside the values. To be noted: 30 µM.

Assay [5] has as its target Sialic acid-binding Ig-like lectin 9 (Homo sapiens) (UniProt Q9Y336). In words: Hs-Siglec9 ALPHAscreen SOP 20170721. On the set-up: scale not given: direction of the effect not stated beside the values. To be noted: 10 µM.
A further assay concerns Trypanosoma cruzi. In words: Trypanosoma cruzi phosphomannomutase and mannose-1-phosphate guanylyltransferase assay. The class given is functional. On the set-up: scale not given: direction of the effect not stated beside the values. To be noted: 10 µM.
The target of assay [6] is T3, Arginase-2, mitochondrial (Homo sapiens) (UniProt P78540).
T3 sequence (whole entry): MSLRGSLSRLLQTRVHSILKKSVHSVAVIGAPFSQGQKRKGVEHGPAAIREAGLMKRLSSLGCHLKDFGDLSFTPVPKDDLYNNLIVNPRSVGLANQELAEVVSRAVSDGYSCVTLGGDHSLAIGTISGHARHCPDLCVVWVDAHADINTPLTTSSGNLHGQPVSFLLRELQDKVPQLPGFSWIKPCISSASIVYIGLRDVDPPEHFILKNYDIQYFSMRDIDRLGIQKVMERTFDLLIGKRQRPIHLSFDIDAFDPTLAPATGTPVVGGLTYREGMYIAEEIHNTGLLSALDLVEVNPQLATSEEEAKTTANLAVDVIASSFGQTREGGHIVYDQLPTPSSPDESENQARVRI
Briefly: in vitro enzyme assay to detect the production of urea directly proportional to the activity of Arginase II. The class given is functional. On the set-up: scale not given: in the data most compounds retested in dose-response had high values. To be noted: 33.3 µM.

The target in assay [7] is T4, Proteasome subunit beta (Trypanosoma cruzi) (UniProt O96673).
T4 sequence (whole entry): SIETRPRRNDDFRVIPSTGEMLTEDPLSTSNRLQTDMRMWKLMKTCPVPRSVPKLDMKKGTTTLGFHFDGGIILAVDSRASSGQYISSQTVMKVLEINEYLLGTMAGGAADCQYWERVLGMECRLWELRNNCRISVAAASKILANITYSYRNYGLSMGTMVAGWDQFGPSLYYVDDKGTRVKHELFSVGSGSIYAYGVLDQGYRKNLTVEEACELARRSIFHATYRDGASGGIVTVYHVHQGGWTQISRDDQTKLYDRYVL
Briefly: Trypanosoma cruzi proteasome chymotrypsin-like activity (TcProtChymo) assay. The class given is functional. On the set-up: scale not given: in the data most compounds retested in dose-response had high values. Particulars: 9.37 µM.

The species entered for the next assay is Homo sapiens. In words: To identify inhibition of the IFN signalling (Jak-Stat) pathway via expression of an eGFP reporter gene under the control of an IFN-stimulated response element (ISRE) containing MxA promoter. Particulars: 30 µM. On the set-up: scale not given: direction of the effect not stated beside the values. The assay is classed as functional.

Assay [8] deals with T5, Tyrosyl-tRNA synthetase, putative (Trypanosoma cruzi (strain CL Brener)) (UniProt Q4DSP6).
T5 sequence (whole entry): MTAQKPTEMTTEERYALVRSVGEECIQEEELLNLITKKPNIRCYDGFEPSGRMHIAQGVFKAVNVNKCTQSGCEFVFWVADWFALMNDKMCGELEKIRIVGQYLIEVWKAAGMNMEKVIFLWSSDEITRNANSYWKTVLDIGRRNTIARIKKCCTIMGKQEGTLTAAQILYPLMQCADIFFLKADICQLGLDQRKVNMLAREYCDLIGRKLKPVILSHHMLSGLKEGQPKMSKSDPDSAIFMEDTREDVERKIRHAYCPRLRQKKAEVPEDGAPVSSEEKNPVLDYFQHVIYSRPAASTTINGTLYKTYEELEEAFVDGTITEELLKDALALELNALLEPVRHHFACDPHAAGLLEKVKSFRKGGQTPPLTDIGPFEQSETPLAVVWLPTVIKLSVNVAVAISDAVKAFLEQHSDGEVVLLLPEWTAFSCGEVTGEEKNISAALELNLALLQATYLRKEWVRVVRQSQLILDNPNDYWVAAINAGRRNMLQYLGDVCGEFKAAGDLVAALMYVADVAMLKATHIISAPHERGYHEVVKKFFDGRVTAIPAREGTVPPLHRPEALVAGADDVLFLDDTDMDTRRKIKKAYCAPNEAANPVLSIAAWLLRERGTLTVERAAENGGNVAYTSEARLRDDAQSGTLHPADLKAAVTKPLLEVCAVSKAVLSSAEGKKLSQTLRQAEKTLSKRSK
Briefly: Trypanosoma cruzi tyrosyl tRNA synthetase (TcYRS) _High Tyrosine SOP. The assay is classed as functional. On the set-up: scale not given: in the data most compounds retested in dose-response had high values. Particulars: 30 µM.

Assay [9] concerns the target T5, Tyrosyl-tRNA synthetase, putative (Trypanosoma cruzi (strain CL Brener)). In words: Trypanosoma cruzi tyrosyl tRNA synthetase (TcYRS) SOP. To be noted: 30 µM. The class given is functional. On the set-up: scale not given: direction of the effect not stated beside the values.
Assay [10] deals with Chromo domain-containing protein 1 (Saccharomyces cerevisiae (strain ATCC 204508 / S288c) (Baker's yeast)) (UniProt P32657). Briefly: ScCHD-1 Enzyme Inhibition Assay. The assay is classed as functional. On the set-up: scale not given: in the data most compounds retested in dose-response had high values. Particulars: 30 µM.
Chain of Chromo domain-containing protein 1 (Saccharomyces cerevisiae (strain ATCC 204508 / S288c) (Baker's yeast)) (P32657 whole entry, the tested form may be a part): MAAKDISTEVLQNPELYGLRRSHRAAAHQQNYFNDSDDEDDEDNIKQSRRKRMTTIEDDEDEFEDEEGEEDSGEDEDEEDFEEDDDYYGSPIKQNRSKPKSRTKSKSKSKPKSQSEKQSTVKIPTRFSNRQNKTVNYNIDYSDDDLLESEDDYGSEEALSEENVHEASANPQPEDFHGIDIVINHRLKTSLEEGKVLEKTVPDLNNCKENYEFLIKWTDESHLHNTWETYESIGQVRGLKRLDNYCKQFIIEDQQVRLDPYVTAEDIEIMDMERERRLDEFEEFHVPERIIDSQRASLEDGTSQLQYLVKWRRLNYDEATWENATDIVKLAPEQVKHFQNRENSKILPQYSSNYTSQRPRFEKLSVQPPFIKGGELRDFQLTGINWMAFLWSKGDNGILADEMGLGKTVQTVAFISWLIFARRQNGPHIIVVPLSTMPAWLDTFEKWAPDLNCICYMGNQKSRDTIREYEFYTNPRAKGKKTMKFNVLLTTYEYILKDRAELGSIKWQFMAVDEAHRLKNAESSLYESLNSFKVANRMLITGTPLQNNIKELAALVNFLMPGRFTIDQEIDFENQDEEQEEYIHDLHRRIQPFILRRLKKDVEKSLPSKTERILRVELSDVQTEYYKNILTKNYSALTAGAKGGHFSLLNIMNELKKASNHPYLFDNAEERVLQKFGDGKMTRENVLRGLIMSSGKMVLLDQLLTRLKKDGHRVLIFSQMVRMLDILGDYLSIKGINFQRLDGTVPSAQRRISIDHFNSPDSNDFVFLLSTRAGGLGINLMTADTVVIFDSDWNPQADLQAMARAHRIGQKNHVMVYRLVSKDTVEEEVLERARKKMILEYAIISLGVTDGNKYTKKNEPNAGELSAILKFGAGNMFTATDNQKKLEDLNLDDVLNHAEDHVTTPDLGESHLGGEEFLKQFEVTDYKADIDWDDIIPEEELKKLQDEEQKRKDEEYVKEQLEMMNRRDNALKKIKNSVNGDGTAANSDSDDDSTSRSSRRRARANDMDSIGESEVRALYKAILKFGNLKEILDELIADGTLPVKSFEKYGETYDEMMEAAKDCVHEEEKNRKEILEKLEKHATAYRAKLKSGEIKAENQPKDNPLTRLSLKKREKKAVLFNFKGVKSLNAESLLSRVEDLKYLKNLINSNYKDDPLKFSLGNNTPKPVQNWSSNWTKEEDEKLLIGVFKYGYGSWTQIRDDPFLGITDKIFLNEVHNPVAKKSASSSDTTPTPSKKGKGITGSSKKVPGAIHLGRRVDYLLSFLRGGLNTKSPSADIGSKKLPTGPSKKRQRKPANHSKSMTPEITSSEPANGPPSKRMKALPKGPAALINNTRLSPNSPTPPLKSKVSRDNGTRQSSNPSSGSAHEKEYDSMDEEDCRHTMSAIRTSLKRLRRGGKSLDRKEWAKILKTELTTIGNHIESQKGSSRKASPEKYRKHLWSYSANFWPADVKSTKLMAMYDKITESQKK

Chain of Protein translocase subunit SecA (Escherichia coli (strain K12)) (P10408 whole entry): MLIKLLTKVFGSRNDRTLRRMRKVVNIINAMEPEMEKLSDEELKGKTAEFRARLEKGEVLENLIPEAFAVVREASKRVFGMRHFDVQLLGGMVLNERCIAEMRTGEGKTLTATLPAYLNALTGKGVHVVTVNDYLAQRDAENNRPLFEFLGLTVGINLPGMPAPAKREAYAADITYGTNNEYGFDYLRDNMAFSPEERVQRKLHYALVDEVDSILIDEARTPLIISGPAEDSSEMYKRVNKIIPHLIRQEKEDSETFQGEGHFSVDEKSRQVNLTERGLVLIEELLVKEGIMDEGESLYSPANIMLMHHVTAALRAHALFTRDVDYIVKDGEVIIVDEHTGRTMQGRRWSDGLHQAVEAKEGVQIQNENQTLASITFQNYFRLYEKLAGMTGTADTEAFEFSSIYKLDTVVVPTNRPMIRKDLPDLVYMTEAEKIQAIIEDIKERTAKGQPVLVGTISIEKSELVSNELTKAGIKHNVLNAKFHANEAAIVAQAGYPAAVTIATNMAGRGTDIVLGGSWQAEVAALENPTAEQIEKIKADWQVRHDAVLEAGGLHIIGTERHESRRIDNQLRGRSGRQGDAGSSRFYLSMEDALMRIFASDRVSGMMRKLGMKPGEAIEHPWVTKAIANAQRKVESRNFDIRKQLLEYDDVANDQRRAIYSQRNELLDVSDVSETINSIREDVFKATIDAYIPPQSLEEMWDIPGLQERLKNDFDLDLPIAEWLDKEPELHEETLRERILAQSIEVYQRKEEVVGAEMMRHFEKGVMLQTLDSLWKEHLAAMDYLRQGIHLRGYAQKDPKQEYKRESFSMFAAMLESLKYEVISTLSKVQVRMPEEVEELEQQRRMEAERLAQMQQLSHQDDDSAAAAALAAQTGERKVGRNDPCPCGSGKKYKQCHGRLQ
Chain of Sialic acid-binding Ig-like lectin 9 (Homo sapiens) (Q9Y336 whole entry): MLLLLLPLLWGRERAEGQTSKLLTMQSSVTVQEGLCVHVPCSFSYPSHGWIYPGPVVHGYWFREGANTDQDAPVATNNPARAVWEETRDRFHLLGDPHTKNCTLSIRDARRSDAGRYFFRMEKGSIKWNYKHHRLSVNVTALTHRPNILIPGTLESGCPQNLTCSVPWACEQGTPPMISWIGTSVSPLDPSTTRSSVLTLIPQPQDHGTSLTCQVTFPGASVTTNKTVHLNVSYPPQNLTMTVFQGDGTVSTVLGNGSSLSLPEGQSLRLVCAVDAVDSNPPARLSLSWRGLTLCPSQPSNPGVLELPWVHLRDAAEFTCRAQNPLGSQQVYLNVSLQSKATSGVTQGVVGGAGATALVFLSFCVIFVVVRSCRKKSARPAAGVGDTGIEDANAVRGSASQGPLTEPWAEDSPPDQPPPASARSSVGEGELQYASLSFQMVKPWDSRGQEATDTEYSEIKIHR

For `CS(=O)(=O)N1CCN(c2ccc3ccc(C(=O)NC4CC4)cn23)CC1`, the PXC50 was 4.71 in [1] (BOTTOM 0.676888483, HILLSLOPE 1.632295337, MAX_EFFECT 62.22222222, TOP 67.77025413); 4.89 in [1] (BOTTOM 0.960464126, HILLSLOPE 4.237364112, MAX_EFFECT 56.37583893, TOP 52.03393569); 4.97 in assay [1] (BOTTOM 1.708048652, HILLSLOPE 3.091987727, MAX_EFFECT 59.02777778, TOP 55.32905726); 4.98 in [1] (BOTTOM 3.037239637, HILLSLOPE 2.011804467, MAX_EFFECT 63.24110672, TOP 62.63598189); 4.26 in assay [1] (BOTTOM -1.02344126, HILLSLOPE 1.263595064, MAX_EFFECT 66.72443674, TOP 100.0).
`Cc1ccc(CN2CCC(F)(F)C3(CCN(c4cnccn4)C3)C2)o1` (centres undefined): the PXC50 in assay [1] (MAX_EFFECT 8.551068884) and in assay [1] (MAX_EFFECT 15.66901408) was less than 4 each time. Besides, the Percent Effect was -2.38% in assay [2]; 2.7% in [3]; 11.5% in assay [4]; 1.13% in assay [5]; 0% in the assay on Trypanosoma cruzi; 3.33% in [6]. For the same compound, the Percent Effect in [7] was -3.13%; in the assay filed under Homo sapiens, 0.47%; in assay [8], 5.94%; in assay [9], 3.66%; in assay [10] it was -2.36%.
With `Cc1nc(N2CCCCC2)ncc1-c1cc(O)[nH]n1`, the PXC50 in [1] (MAX_EFFECT 13.62007168), in [1] (MAX_EFFECT 16.42743222), in assay [1] (MAX_EFFECT 31.28598848), in assay [1] (MAX_EFFECT 33.33333333) and in [1] (MAX_EFFECT 39.9339934) was less than 4 throughout. Besides, the Percent Effect in assay [2] was -5.23%; in [3], 1.33%; in [4] it was 13%; in [5], 8.28%; in the assay on Trypanosoma cruzi, 1.18%; in assay [6], -8.28%. Besides, the Percent Effect in assay [7] was 6.65%; in the assay filed under Homo sapiens, -20%; in [8] it was 5.29%; in assay [9], 7.69%; in assay [10] it was -1.87%.

For the origin of these results see ChEMBL document CHEMBL3988442, “University of Dundee, Small-Polar-MMV Screening Library” (2021).
